# Activity calls are given as the source filed them. The calls were made as follows: active = hit-call score of the fitted dose curve at least 0.9, where 1 is the maximum; inactive = score below 0.9.
# Key:
# [1] = target: CCAAT/enhancer-binding protein beta (Homo sapiens) (UniProt P17676); experiment: ATG_C_EBP_CIS: Attagene CIS-FACTORIAL HepG2 Assay for human CCAAT/Enhancer Binding Protein (C/EBP) beta (AID 2282927); settings: HepG2 Attagene cis-factorial transcription factor reporter; actives raise or lower the signal
# CCAAT/enhancer-binding protein beta (Homo sapiens), sequence (P17676 whole entry, looked up, the tested form may be a part): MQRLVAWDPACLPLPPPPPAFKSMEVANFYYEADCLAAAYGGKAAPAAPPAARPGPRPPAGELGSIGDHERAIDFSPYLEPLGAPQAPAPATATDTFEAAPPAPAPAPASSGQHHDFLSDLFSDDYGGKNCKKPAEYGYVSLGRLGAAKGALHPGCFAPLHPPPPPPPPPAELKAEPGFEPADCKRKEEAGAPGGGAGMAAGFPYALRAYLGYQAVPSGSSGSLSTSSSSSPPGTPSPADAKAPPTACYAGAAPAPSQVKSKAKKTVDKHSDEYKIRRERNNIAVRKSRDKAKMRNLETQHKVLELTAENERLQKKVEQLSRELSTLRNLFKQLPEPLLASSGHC
# How it was run: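 Chemical-treated HepG2 cells (24 h) bearing cis-regulated reporter constructs were processed for total RNA, then reverse transcription, PCR amplification, fluorescent primer extension and fragment analysis; gain- and loss-of-signal were fitted against DMSO.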
# [2] = ATG_CMV_CIS: Attagene CIS-FACTORIAL HepG2 Assay for human CMV (Internal Marker) (AID 2282928); settings: HepG2 CMV promoter reporter, transcription factor profiling; actives raise or lower the signal;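 also: endpoint acts as a background internal control marker rather than a target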
# How it was run: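 Bidirectional fits against DMSO are applied to reporter mRNA, read by RT-PCR with capillary electrophoresis, from HepG2 cells exposed 24 h. The endpoint serves as an internal CMV background marker within the cis-factorial reporter panel.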
# [3] = ATG_DR4_LXR_CIS: Attagene CIS-FACTORIAL HepG2 Assay for human Liver X Receptor (LXR), DR4 submotif (AID 2282929); settings: HepG2 Attagene DR4 cis-reporter, mRNA transcription; actives raise or lower the signal
# How it was run: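 The endpoint is DR4-element-driven reporter transcripts after 24 h chemical exposure of transfected HepG2 cells. These were measured via RT-PCR and capillary electrophoresis, and gain or loss of signal was fitted relative to DMSO controls.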
# [4] = ATG_AP_1_CIS: Attagene CIS-FACTORIAL HepG2 Assay for human Activator Protein 1 (AP-1) (AID 2282931); settings: HepG2 Attagene cis-factorial AP-1 reporter mRNA; actives raise or lower the signal
# How it was run: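 Readout is reporter transcript level from endogenous transcription factor activity, quantified by RT-PCR with fluorescent primer extension and capillary electrophoresis. Transiently transfected HepG2 cells, 24 h exposure. Curves fitted both directions versus DMSO.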
# [5] = ATG_AP_2_CIS: Attagene CIS-FACTORIAL HepG2 Assay for human Activator Protein 2 (AP-2) (AID 2282932); settings: HepG2 AP-2 cis-reporter, Attagene transcription factor profiling; actives raise or lower the signal
# How it was run: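 Assay in transfected HepG2 with promoter-regulated reporters, 24 h incubation after dosing. Signal is reporter mRNA fluorescence (RT-PCR, capillary electrophoresis), analysed for both increases and decreases relative to DMSO controls.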
# [6] = ATG_BRE_CIS: Attagene CIS-FACTORIAL HepG2 Assay for human Bone Morphogenetic Protein (BMP) Response Element (BRE) (AID 2282933); settings: HepG2 BMP response element reporter, Attagene transcription factor profiling; actives raise or lower the signal
# How it was run: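 Gain- or loss-of-signal was derived by bidirectional fitting against DMSO controls. The signal came from reporter mRNA, measured by RT-PCR and capillary electrophoresis, in HepG2 cells transiently carrying multiple reporter units and dosed for 24 h.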
# [7] = target: Transcription factor E2F1 (Homo sapiens) (UniProt Q01094); experiment: ATG_E2F_CIS: Attagene CIS-FACTORIAL HepG2 Assay for human E2F Transcription Factor 1 (AID 2282935); settings: HepG2 Attagene cis-reporter, E2F reporter RNA transcripts; actives raise or lower the signal
# Transcription factor E2F1 (Homo sapiens), sequence (Q01094 whole entry, looked up): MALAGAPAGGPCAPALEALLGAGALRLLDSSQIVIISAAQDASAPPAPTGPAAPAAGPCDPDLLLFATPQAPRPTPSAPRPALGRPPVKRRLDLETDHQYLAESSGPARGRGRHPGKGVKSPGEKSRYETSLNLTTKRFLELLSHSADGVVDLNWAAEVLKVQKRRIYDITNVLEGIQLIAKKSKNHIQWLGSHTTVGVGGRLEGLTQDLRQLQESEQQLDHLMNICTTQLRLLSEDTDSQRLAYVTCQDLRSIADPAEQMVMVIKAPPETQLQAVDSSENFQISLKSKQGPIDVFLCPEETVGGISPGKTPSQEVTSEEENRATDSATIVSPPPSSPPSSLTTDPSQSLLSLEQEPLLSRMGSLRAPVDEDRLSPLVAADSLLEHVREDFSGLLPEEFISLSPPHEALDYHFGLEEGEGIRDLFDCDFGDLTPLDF
# How it was run: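 In this cis-factorial format, endogenous factor activity drives transfected reporters in HepG2; transcripts collected at 24 h are quantified by fluorescence after RT-PCR and capillary separation.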
# [8] = ATG_E_Box_CIS: Attagene CIS-FACTORIAL HepG2 Assay for human Enhancer Box (E-box) (AID 2282936); settings: HepG2 E-box cis-reporter transcription, actives raise or lower the signal
# How it was run: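 Measured 24 h post-dosing in HepG2 cells transfected with multiple cis-regulated reporter units, signal being reporter mRNA induction detected by fluorescent RT-PCR with capillary electrophoresis; gain or loss fitted against DMSO.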
# [9] = ATG_M_61_CIS: Attagene CIS-FACTORIAL HepG2 Assay for M61 Transcription Factor (Internal Marker) (AID 2282937); settings: HepG2 Attagene CIS-FACTORIAL M61 internal marker reporter; actives raise or lower the signal
# How it was run: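 Readout is reporter mRNA by RT-PCR, fluorescent primer extension and capillary electrophoresis, with gain or loss fitted relative to DMSO. Transfected HepG2 cells carrying endogenous-TF-driven cis reporters were exposed to chemicals for 24 hours.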
# [10] = ATG_EGR_CIS: Attagene CIS-FACTORIAL HepG2 Assay for human Early Growth Response 1 (EGR1) (AID 2282938); settings: HepG2 Attagene CIS-FACTORIAL EGR reporter mRNA; actives raise or lower the signal
# How it was run: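 After 24 h compound exposure, RNA from reporter-transfected HepG2 cells was reverse-transcribed, PCR-amplified, fluorescently labelled and resolved by capillary electrophoresis. EGR1 reporter transcript changes, up or down, were fitted against DMSO, reflecting endogenous transcription-factor activity.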
# [11] = ATG_Ets_CIS: Attagene CIS-FACTORIAL HepG2 Assay for human Erythroblast Transformation Specific (ETS) (AID 2282941); settings: HepG2 ETS cis-reporter transcription, actives raise or lower the signal
# How it was run: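 Endogenous transcription factor activity read as reporter mRNA via RT-PCR and capillary electrophoresis, with gain or loss fitted bidirectionally against DMSO. Human HepG2 liver cells, transiently transfected CIS reporter constructs, 24 h exposure.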
# [12] = ATG_GATA_CIS: Attagene CIS-FACTORIAL HepG2 Assay for human GATA Binding Protein (AID 2282944); settings: HepG2 GATA cis-element reporter, Attagene multiplex mRNA; actives raise or lower the signal
# How it was run: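 DMSO serves as negative control and baseline for bidirectional fitting of reporter mRNA changes. HepG2 cells bearing transiently transfected cis-promoter reporters were exposed 24 h; transcripts detected via RT-PCR and capillary electrophoresis.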
# [13] = ATG_GLI_CIS: Attagene CIS-FACTORIAL HepG2 Assay for human Zinc Finger Protein GLI1 (AID 2282945); settings: HepG2, Attagene cis-factorial reporter mRNA, GLI element; actives raise or lower the signal
# How it was run: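 HepG2 cells transiently transfected with cis-promoter multiplexed reporter units report endogenous transcription factor activity. After 24 h chemical exposure, reporter mRNA was quantified by RT-PCR, 6-FAM labelling, HpaI digestion and capillary electrophoresis, with bidirectional fitting against DMSO.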
# [14] = ATG_ISRE_CIS: Attagene CIS-FACTORIAL HepG2 Assay for human Interferon Regulatory Factor 1 (IRF1) binding to an Interferon-Stimulated Response Element (ISRE) (AID 2282948); settings: HepG2 ISRE cis-reporter (Attagene), mRNA transcription readout; actives raise or lower the signal
# How it was run: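 Endogenous transcription factor activity read as reporter transcript abundance via RT-PCR and capillary electrophoresis. HepG2 cells transiently transfected, 24 h chemical exposure. Gain or loss fitted against DMSO baseline.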
# [15] = ATG_M_32_CIS: Attagene CIS-FACTORIAL HepG2 Assay for M32 Transcription Factor (Internal Marker) (AID 2282949); settings: HepG2 Attagene cis-factorial M32 reporter, mRNA; actives raise or lower the signal;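 also: background control marker of the multiplexed CIS panel rather than a real target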
# How it was run: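 Transient MRTU transfection of HepG2; 24 h compound treatment; TriZol RNA, oligo(dT) RT, reporter PCR, 6-FAM primer extension, HpaI cut, CE. Gain/loss of signal vs DMSO.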
# [16] = ATG_M_06_CIS: Attagene CIS-FACTORIAL HepG2 Assay for M06 Transcription Factor (Internal Marker) (AID 2282950); settings: HepG2 Attagene CIS-FACTORIAL M06 internal marker reporter; actives raise or lower the signal
# How it was run: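 Fluorescence-labelled RT-PCR products from cis-promoter reporter units, cut with HpaI and resolved by capillary electrophoresis, give the signal. Cells are human HepG2, dosed for 24 h. Serves as background control, fitted relative to DMSO.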
# [17] = target: Hepatocyte nuclear factor 6 (Homo sapiens) (UniProt Q9UBC0); experiment: ATG_HNF6_CIS: Attagene CIS-FACTORIAL HepG2 Assay for human Hepatocyte Nuclear Factor 6 (HNF6) (AID 2282952); settings: HepG2 Attagene cis-factorial HNF6 reporter transcription; actives raise or lower the signal
# Hepatocyte nuclear factor 6 (Homo sapiens), sequence (Q9UBC0 whole entry, looked up): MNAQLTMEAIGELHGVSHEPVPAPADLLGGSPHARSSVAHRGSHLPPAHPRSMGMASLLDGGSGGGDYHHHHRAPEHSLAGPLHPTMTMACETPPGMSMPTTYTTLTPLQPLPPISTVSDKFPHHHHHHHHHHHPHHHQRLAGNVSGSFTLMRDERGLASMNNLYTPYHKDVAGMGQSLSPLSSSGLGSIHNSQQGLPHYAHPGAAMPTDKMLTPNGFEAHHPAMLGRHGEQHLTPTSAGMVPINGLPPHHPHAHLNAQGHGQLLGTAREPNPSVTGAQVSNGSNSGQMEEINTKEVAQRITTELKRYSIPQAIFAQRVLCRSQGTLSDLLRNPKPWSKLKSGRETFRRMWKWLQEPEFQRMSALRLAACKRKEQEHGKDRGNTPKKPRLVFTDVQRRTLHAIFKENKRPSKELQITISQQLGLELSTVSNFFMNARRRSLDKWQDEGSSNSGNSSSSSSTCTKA
# How it was run: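 Activity values derive from bidirectional fitting against DMSO of reporter mRNA levels, measured by capillary electrophoresis of labelled RT-PCR products from HepG2 cells exposed 24 h.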
# [18] = ATG_MRE_CIS: Attagene CIS-FACTORIAL HepG2 Assay for human Metal Responsive Element (MRE) (AID 2282954); settings: HepG2 MRE cis-reporter transcription, Attagene multiplex; actives raise or lower the signal
# How it was run: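 Readout: capillary electrophoresis of 6-FAM-labelled, HpaI-digested RT-PCR reporter products. System: HepG2 cells carrying transient multiplexed cis reporters, dosed 24 h. Analysis: bidirectional fit, DMSO baseline.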
# [19] = ATG_PXRE_CIS: Attagene CIS-FACTORIAL HepG2 Assay for human Pregnane X Receptor Element (PXRE) (AID 2282957); settings: HepG2 Attagene CIS-FACTORIAL PXRE reporter, mRNA; actives raise or lower the signal
# How it was run: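 Fluorescent capillary electrophoresis of amplified reporter cDNA gave the signal, collected 24 h after dosing HepG2 cells that held transfected cis-element reporter constructs.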
# [20] = ATG_Sox_CIS: Attagene CIS-FACTORIAL HepG2 Assay for human SRY-box transcription factor (SOX) (AID 2282960); settings: HepG2 Attagene cis-factorial SOX reporter, mRNA; actives raise or lower the signal
# How it was run: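 Reporter transcripts, measured by RT-PCR and capillary electrophoresis of labelled fragments, report endogenous SOX transcription factor activity. Transiently transfected human HepG2 cells receive chemical for 24 h; changes in either direction are fitted relative to DMSO.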
smiles,measurement,setting,value
O=S(=O)(O)O,outcome,[1],inactive
same,outcome,[2],inactive
same,outcome,[3],inactive
same,outcome,[4],inactive
same,outcome,[5],inactive
same,outcome,[6],inactive
same,outcome,[7],inactive
same,outcome,[8],inactive
same,outcome,[9],inactive
same,outcome,[10],inactive
same,outcome,[11],inactive
same,outcome,[12],inactive
same,outcome,[13],inactive
same,outcome,[14],inactive
same,outcome,[15],inactive
same,outcome,[16],inactive
same,outcome,[17],inactive
same,outcome,[18],inactive
same,outcome,[19],inactive
same,outcome,[20],inactive
CC(C)CCCCCCCOC(=O)c1ccccc1C(=O)OCCCCCCCC(C)C,outcome,[1],inactive
same,outcome,[2],inactive
same,outcome,[3],inactive
same,outcome,[4],inactive
same,outcome,[5],inactive
same,outcome,[6],inactive
same,outcome,[7],inactive
same,outcome,[8],inactive
same,outcome,[9],inactive
same,outcome,[10],inactive
same,outcome,[11],inactive
same,outcome,[12],inactive
same,outcome,[13],inactive
same,outcome,[14],inactive
same,outcome,[15],inactive
same,outcome,[16],inactive
same,outcome,[17],inactive
same,outcome,[18],inactive
same,AC50,[19],1190 nM (active)
same,outcome,[20],inactive
COc1ccc(CO)cc1,outcome,[1],inactive
same,outcome,[2],inactive
same,outcome,[3],inactive
same,outcome,[4],inactive
same,outcome,[5],inactive
same,outcome,[6],inactive
same,outcome,[7],inactive
same,outcome,[8],inactive
same,outcome,[9],inactive
same,outcome,[10],inactive
same,outcome,[11],inactive
same,outcome,[12],inactive
same,outcome,[13],inactive
same,outcome,[14],inactive
same,outcome,[15],inactive
same,outcome,[16],inactive
same,outcome,[17],inactive
same,outcome,[18],inactive
same,outcome,[19],inactive
same,outcome,[20],inactive
C[N+](=O)[O-],outcome,[1],inactive
same,outcome,[2],inactive
same,outcome,[3],inactive
same,outcome,[4],inactive
same,outcome,[5],inactive
same,outcome,[6],inactive
same,outcome,[7],inactive
same,outcome,[8],inactive
same,outcome,[9],inactive
same,outcome,[10],inactive
same,outcome,[11],inactive
same,outcome,[12],inactive
same,outcome,[13],inactive
same,outcome,[14],inactive
same,outcome,[15],inactive
same,outcome,[16],inactive
same,outcome,[17],inactive
same,outcome,[18],inactive
same,outcome,[19],inactive
same,outcome,[20],inactive
